# PubChem BioAssay
# Tested on: Lefty1
# Assay: Lefty1 protein binding to printed compounds – biochemical, small-molecule microarray, 635/667 nm fluorescence, primary screen (AID 1139)
# Conditions: fluorescence 635/667, higher = more signal
row,Structure (SMILES),composite z-score
1,C=C(COC)/C(=C/C[C@H](OC(C)=O)c1ccc(CO)o1)c1cc(C(=O)OC)ccc1OC,0.57
2,O=C(NCCN1CCOCC1)C1N=C(c2ccc(OCCCO)cc2)N(c2ccccc2)O1 (stereo unspecified),0.813
3,COCCOC(=O)N1C(=O)[C@@]2(c3cc(C#CCCO)ccc31)[C@H](C(=O)N1CCCCCCC1)[C@H]1C(=O)O[C@H](c3ccccc3)[C@H](c3ccccc3)N1[C@@H]2c1ccc(OCCO)cc1,1.6
4,COc1cc(Br)cc(C(O)C2C=CC3C(=O)N(C)C(=O)C3N2N2CCCCC2)c1OC (stereo unspecified),-1.12
5,C=C(C)[C@@H]1CC=C(C(O)C2C=CC3C(=O)N(C)C(=O)C3N2Nc2ccccc2)CC1 (stereo partly specified),0.987
6,O=C(N1CCCCC1)[C@]1(Cc2ccccc2)N=C(c2ccc(OCCCO)cc2)O[C@@H]1c1ccccc1,-0.506
7,CC(C)c1ccc(NN2C(C(O)c3ccc(B(O)O)cc3)C=CC3C(=O)N(c4ccccc4)C(=O)C32)cc1 (stereo unspecified),0.481
8,C=CCNC(=O)[C@@H]1[C@H]2C(=O)O[C@H](c3ccccc3)[C@H](c3ccccc3)N2[C@H](c2ccccc2OCCO)[C@@]12C(=O)N(C(=O)OCCOC)c1ccccc12,1.29
9,CC(C)C(O)C1C=CC2C(=O)N(c3ccccc3)C(=O)C2N1Nc1ccc([N+](=O)[O-])cc1 (stereo unspecified),-0.0809
10,COC(=O)[C@@]1(Cc2ccc(OC)cc2)[C@@H]2C(=CC(=O)[C@H]2CC(=O)C(=O)N2CCCC2)CN1C(=O)c1ccccc1,-0.319
11,COC(=O)[C@@]1(Cc2ccc(OC)cc2)[C@H]2c3cc(C(=O)N(C)C)n(Cc4ccc(S(C)(=O)=O)cc4)c3C[C@H]2CN1C(=O)c1ccccc1,0.0038
12,COCCOC(=O)N1C(=O)[C@@]2(c3cc(C#CC4(O)CCCCCC4)ccc31)[C@H](c1ccc(OCCO)cc1)N1[C@H](c3ccccc3)[C@H](c3ccccc3)OC(=O)[C@H]1[C@@H]2C(=O)N1CCN(c2ncccn2)CC1,0.651
13,COc1ccc(C#Cc2ccc3c(c2)[C@]2(C(=O)N3)[C@H](C(=O)Nc3nc4ccccc4s3)[C@H]3C(=O)O[C@H](c4ccccc4)[C@H](c4ccccc4)N3[C@@H]2c2ccc(O)cc2)cc1,1.72
14,OCCCC1=CC(c2cccs2)N(Cc2cc3c(cc2Br)OCO3)CC1 (stereo unspecified),0.433
15,CCN(CC)c1ccc(N2CC=CC34O[C@@H]5C=CCCOC(=O)C5[C@H]3C(=O)N(CCCCCCO)[C@@H]4C2=O)cc1 (stereo partly specified),0.0079
16,CCCCCN1CC=CC23O[C@@H]4/C=C\CCC(C)OC(=O)C4[C@H]2C(=O)N(C(C)CO)[C@@H]3C1=O (stereo partly specified),0.696
17,CC(C)OC(=O)C=C1C[C@@H](c2ccccn2)O[C@@H](c2ccccn2)O1,1.53
18,C=CCOC(=O)[C@H]1[C@@H]2C(=O)O[C@@H](c3ccccc3)[C@@H](c3ccccc3)N2[C@@H](c2ccc(OCCOC(=O)[C@@H]3C[C@@H]4C(=O)N[C@@H](CCCCNC(C)=O)C(=O)N4[C@@H]3c3ccc(O)cc3)cc2)[C@]12C(=O)Nc1ccccc12,1.23
19,Cc1nc2cc(Br)ccc2c(=O)o1,0.328
20,C=CCOC(=O)[C@H]1[C@@H]2C(=O)O[C@@H](c3ccccc3)[C@@H](c3ccccc3)N2[C@@H](c2ccc(OCCOC(=O)[C@H]3C[C@H]4C(=O)N[C@@H](CCCCNC(C)=O)C(=O)N4[C@H]3c3ccc(O)cc3)cc2)[C@]12C(=O)Nc1ccc(I)cc12,1.42
21,C=C[C@@H](COC(=O)OC(C)(C)C)N(Cc1ccc(OC)cc1)S(=O)(=O)c1ccc(Br)cc1,0.9
22,COc1ccc([Si](C)(C)[C@H]2[C@H](CCO)O[C@@]3(C(=O)N(Cc4ccc(N(C=O)c5ccccc5)cc4)c4ccccc43)[C@@H]2C)cc1,0.151
23,COCCOC(=O)N1C(=O)[C@@]2(c3cc(C#Cc4ccc(OC)cc4)ccc31)[C@H](c1ccc(OCCO)cc1)N1[C@H](c3ccccc3)[C@H](c3ccccc3)OC(=O)[C@H]1[C@@H]2C(=O)N1CCN(c2ncccn2)CC1,1.28
24,COc1ccc(C#Cc2ccc3c(c2)[C@]2(C(=O)N3)[C@H](c3ccccc3OCCO)N3[C@H](c4ccccc4)[C@H](c4ccccc4)OC(=O)[C@H]3[C@@H]2C(=O)Nc2nc3ccccc3s2)cc1,1.33
25,CCCC[C@@H]1C[C@H]1[C@@H](NC(=O)C(C)(C)C)c1ccc(C(F)(F)F)cc1,-0.722
26,COC(=O)C(CC#Cc1ccc2c(c1)[C@]1(C(=O)N2)[C@H](c2ccc(OCCO)cc2)N2[C@H](c3ccccc3)[C@H](c3ccccc3)OC(=O)[C@H]2[C@@H]1C(=O)Nc1nc2ccccc2s1)C(=O)OC,0.417
